BH1578 lux ind – inducers of Vibrio cholerae quorum light production without autoinducers, primary screen, BH1578 luxS cqsA deficient, single point | V. cholerae BH1578 lux reporter, luminescence, 6 h | activation, % at 18.7 µM | AID 588436, 2011 | 350,000 compounds, 0.16% hits; in the data active = activation mostly above about 9.7%, no sharp cut-off
Mtb FBA inh – Mtb FBA enzyme inhibitors, primary screen, biochemical, fluorescence, strain H37Rv; Fructose-bisphosphate aldolase (Mycobacterium tuberculosis (strain ATCC 25618 / H37Rv)), …; purified M. tuberculosis FBA, fluorescence read-out; inhibition, % at 1 µM; 360,000 compounds, 2.3% hits; AID 588726, 2011; in the data active = inhibition above about 27%
RecA splice inh – Mtb RecA intein splicing inhibitors, primary screen, biochemical, fluorescence, HTS. cell-free RecA intein splicing. Protein RecA (Mycobacterium tuberculosis (strain ATCC 25618 / H37Rv)), P9WHJ3. inhibition, % (no concentration beside the values). 290,000 compounds, 0.75% hits. AID 2221, 2009; in the data active = inhibition above about 30%
GDH-TPI counter – GDH-TPI coupling enzyme inhibitors, primary screen, artefact control for M. tuberculosis FBA inhibitor project, biochemical, absorbance, full deck | GDH-TPI coupled enzyme counterscreen, NADH absorbance | inhibition, % at 4.8 µM | 360,000 compounds, 1.2% hits; in the data active = inhibition above about 30%
Rv3671c protease – Rv3671c serine protease inhibitors, primary screen, biochemical, fluorescence polarization, M. tuberculosis H37Rv. AID 2606, 2010. P9WHR9. inhibition, % at 5.96 µM. 320,000 compounds, 0.048% hits; in the data active = inhibition above about 38%;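 also: extracellular domain of Rv3671c used as enzyme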
UGM FP inh – M. tuberculosis UGM enzyme inhibitors, primary screen, biochemical, fluorescence polarization, single point; UDP-galactopyranose mutase (Mycobacterium tuberculosis (strain ATCC 25618 / H37Rv)), …; purified UGM, fluorescence polarization probe displacement; inhibition, % at 10 µM; 320,000 compounds, 0.06% hits; AID 504406, 2011; in the data active = inhibition above about 10%, passing the limit was not always enough
Target sequence (P9WIQ1 whole entry, looked up): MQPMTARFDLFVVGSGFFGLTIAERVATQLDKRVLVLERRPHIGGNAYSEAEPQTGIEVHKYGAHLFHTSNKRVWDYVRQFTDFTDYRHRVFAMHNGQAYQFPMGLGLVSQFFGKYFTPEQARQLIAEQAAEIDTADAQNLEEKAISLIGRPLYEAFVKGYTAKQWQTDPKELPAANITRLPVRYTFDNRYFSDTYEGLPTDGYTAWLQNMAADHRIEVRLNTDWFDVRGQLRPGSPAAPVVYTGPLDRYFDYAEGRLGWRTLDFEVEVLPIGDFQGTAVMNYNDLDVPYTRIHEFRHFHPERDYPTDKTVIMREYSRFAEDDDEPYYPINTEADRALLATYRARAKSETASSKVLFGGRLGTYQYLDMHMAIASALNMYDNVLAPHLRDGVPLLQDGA
A number is an active result; i = inactive; nt = no result given; + = active, no number. Hits are enriched below; roughly 4.1% of the tested compounds scored in any of these assays.

SMILES	BH1578 lux ind	Mtb FBA inh	RecA splice inh	GDH-TPI counter	Rv3671c protease	UGM FP inh
COc1cc2c(cc1OC)-c1cc(N3CCCCCC3)nc(=O)n1CC2	i	i	i	46	i	i
COC(CN(C)S(=O)(=O)c1cc2c3c(c1)CCN3C(=O)CC2)OC	i	i	i	i	i	i
Cc1ccc2nc(C)c(C(=O)N/N=C/c3ccco3)cc2c1	i	i	i	i	i	i
CCN(CC)c1ccc2c(C)c(-c3ccc(N)cc3)c(=O)oc2c1	i	i	i	i	i	i
CN(C)S(=O)(=O)c1cccc(C(=O)Nc2cc(S(=O)(=O)N3CCOCC3)ccc2N2CCCC2)c1	i	i	nt	i	nt	nt
COc1ccccc1Nc1nc(-c2c(C)nc3ncccn23)cs1	i	i	i	i	nt	nt
O=C(Nc1ccccc1OC(F)F)c1ccc(Br)o1	32	i	i	i	i	i
Cc1occc1-c1nnc(SC(C)C(=O)Nc2ccccc2F)o1 (centres undefined)	i	i	nt	i	nt	nt
O=C(NCCc1ccccc1)c1cc2sccc2n1Cc1ccccc1	i	156.2	i	i	i	i
Fc1ccc(Nc2cncc(-c3ccsc3)c2)cc1Cl	i	i	nt	i	nt	nt
CC(=O)Oc1ccc2c3c(c(=O)oc2c1)CCCC3	i	195	i	i	i	i
C/C(=N\N=C(/N)SC1CC(=O)N(c2ccccc2)C1=O)c1cccs1 (centres undefined)	i	i	i	41.2	i	i
CCn1c(O)c(C2=NCCCC2)c2ccccc21	i	i	i	35.8	i	i
Cc1noc(C)c1NC(=O)N(C)C[C@@H]1Oc2ccc(NC(=O)Cc3cn(C)c4ccccc34)cc2CC(=O)N([C@H](C)CO)C[C@@H]1C	i	i	nt	i	i	i
CCN1CCN(S(=O)(=O)c2cc(OCC(=O)NC3CCCCC3)c(C)cc2Cl)CC1	i	i	i	52.2	i	i
COc1ccc(C(=O)N2CCCC(C(=O)N3CCCCCC3)C2)cc1 (centres undefined)	i	i	i	i	i	i
CCC1CCCCN1C(=O)COc1ccc2c3c(c(=O)oc2c1)CCC3 (centres undefined)	i	i	nt	i	i	i
CCCS(=O)(=O)NC(=O)C1(C)CCN(C(=O)c2cccnc2Oc2ccccc2)C1 (centres undefined)	i	i	nt	i	nt	nt
COc1cccc(-c2c(C(=O)N/N=C/c3ccco3)nnn2-c2nonc2N)c1	i	i	i	33.0	i	i
CCOc1cc(/C=C(/C#N)C(=O)Nc2ccc(O)cc2)cc(Br)c1O	i	i	60	i	i	i
Cc1ccc(S(=O)(=O)N2C[C@H]3C(=O)C[C@@H](c4ccc(Cl)cc4)N(S(=O)(=O)c4ccccc4C)[C@H]3C[C@H]2c2cccc(Cl)c2)cc1	i	i	nt	i	nt	nt
Cc1ccc(/C=N/Nc2cc(C)nc(N3CCOCC3)n2)cc1	i	i	i	31.3	i	i
C=CCSc1nc(N)c(C(=O)Nc2ccccc2OC)cc1C(=O)Nc1ccccc1	i	i	i	37.3	i	i
CCOC(=O)c1c[nH]c(=S)n(-c2ccccc2)c1=O	i	i	i	39	i	i
O=C1c2ccccc2NC(c2cccs2)N1NS(=O)(=O)c1ccccc1 (centres undefined)	i	i	nt	i	i	i
SMILES	BH1578 lux ind	Mtb FBA inh	RecA splice inh	GDH-TPI counter	Rv3671c protease	UGM FP inh
COc1cccc(-c2nnc(-c3ccc(C)o3)o2)c1	i	179	i	i	i	i
O=C(N/N=C/c1ccc2c(c1)OCO2)c1ccccn1	i	i	i	41	i	i
Cn1c(=O)n(C)c2cc(S(=O)(=O)NCC(=O)O)ccc21	i	i	i	i	i	i
O=c1c2ccccc2nc2n1CCCCC2	i	i	i	i	i	i
CNc1cncc(-c2ccc(F)c(F)c2)n1	i	168	nt	i	nt	nt
O=C(N/N=C/c1ccc[nH]1)c1ccccc1[N+](=O)[O-]	i	i	i	i	i	i
CCCN(CCC)CCCNC(=S)Nc1ccc2nc(N3CCN(C)CC3)cc(C)c2c1	i	i	i	32.5	i	i
S=C(c1ccco1)N1CCOCC1	i	i	nt	i	nt	nt
Cc1cc(=O)oc2cc(OC(=O)C3CCN(C(=O)c4ccc(F)cc4)CC3)ccc12	i	148	i	i	i	i
CCOC(=O)CC1=NN(c2ccccc2)C(=O)C1	i	i	66	i	i	i
Cc1ccc(C(=O)N(C)CC(=O)Nc2cccc(C)c2C)o1	i	i	i	i	i	i
O=C(N/N=C/c1ccc(Sc2ccccn2)o1)c1cccc([N+](=O)[O-])c1	i	i	i	i	i	i
CCCCN1C=C(C(=O)OC)C(c2ccccc2Cl)C(C(=O)OC)=C1	i	171.2	i	i	i	i
CC(C)OC(=O)C1OC1(C)c1ccccc1 (centres undefined)	i	i	nt	i	nt	nt
COc1ccc(/C=C/C(=O)O/N=C(\N)c2ccccn2)cc1OC	i	i	nt	44.5	i	i
CC(=O)N1CCN(CC(O)COc2ccc(Br)cc2)CC1 (centres undefined)	i	i	i	i	i	i
CCOC(=O)C1CCN(C(=O)c2cc3c(=O)n4ccccc4nc3n2C)CC1	i	132.6	i	i	i	i
COc1ccc(CN2CCN(c3cc(C)nc4c5c(C)cc(C)nc5nn34)CC2)cc1F	i	125	i	i	i	i
O=C1c2cccc3c(N4CCCCC4)ccc(c23)C(=O)N1c1ccccn1	i	i	i	i	i	10
COc1ccc(-c2coc3cc(OC)cc(O)c3c2=O)cc1	i	i	i	i	i	i
O=c1cc(O)c2ccc(O)cc2o1	i	i	i	i	i	i
COc1ccc(OCCCC(=O)Nc2cc(S(=O)(=O)N3CCCCC3)ccc2C)cc1	i	i	nt	i	i	i
COc1cccc(-c2cc3nc(-c4ccccc4)cc(=O)n3[nH]2)c1	i	84.5	i	i	i	i
CN(C)c1ccc(C=NN2C(=O)CSC2=S)c(Cl)c1	i	i	nt	36	nt	nt
CC(=O)c1ccc(NC(=O)[C@@H]2CCCN2C(=O)OC(C)(C)C)cc1	i	i	i	i	i	i
